The values below come from PMC7862700, “An all-to-all approach to the identification of sequence-specific readers for epigenetic DNA modifications on cytosine”.

Experiment in all cases: DAPPL (digital affinity profiling via proximity ligation, sequencing); 10 mM Tris-HCl pH 7.5, 50 mM NaCl, 1 mM DTT, 4% glycerol, room temperature, 30 min; GST-TFs on glutathione beads, 16-mer random dsDNA library, 0.1% formaldehyde crosslink after washing; high values mean tight binding
The target in test [1] is T1, FEV (Homo sapiens, UniProt Q99581 1-238).
T1 sequence: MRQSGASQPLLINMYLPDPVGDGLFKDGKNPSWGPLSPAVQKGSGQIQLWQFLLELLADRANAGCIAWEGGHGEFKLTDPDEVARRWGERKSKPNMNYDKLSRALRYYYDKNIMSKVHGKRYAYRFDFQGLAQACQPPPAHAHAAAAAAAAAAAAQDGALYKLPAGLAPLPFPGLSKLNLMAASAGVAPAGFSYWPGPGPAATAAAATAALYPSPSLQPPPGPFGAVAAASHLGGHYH
To be noted: protein: recombinant; tags: N-terminal GST; dsDNA, one strand shown. The method in brief:
(§1)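 In yeast, human transcription factors were expressed with a GST fusion, then pulled down on glutathione beads and given DNA barcodes. Pooled with a tag-only sample, they were exposed to 200 nmole of a 16-mer random double-stranded DNA library (Tris/NaCl/DTT/glycerol buffer, room temperature, 30 min), washed, crosslinked with 0.1% formaldehyde, proximity-ligated using BsaI/T4 ligase for 1 h at 37 °C, PCR-amplified and read on an Illumina NextSeq500. Each hexamer's frequency of reads for a factor, divided by the matching frequency for the tag-only sample, gives the binding signal.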

In test [2] the target is ETV5 (Homo sapiens, UniProt P41161 1-510). The settings on record: protein: recombinant; tags: N-terminal GST; dsDNA, one strand shown. The method in brief: as §1
ETV5, sequence (P41161 whole entry): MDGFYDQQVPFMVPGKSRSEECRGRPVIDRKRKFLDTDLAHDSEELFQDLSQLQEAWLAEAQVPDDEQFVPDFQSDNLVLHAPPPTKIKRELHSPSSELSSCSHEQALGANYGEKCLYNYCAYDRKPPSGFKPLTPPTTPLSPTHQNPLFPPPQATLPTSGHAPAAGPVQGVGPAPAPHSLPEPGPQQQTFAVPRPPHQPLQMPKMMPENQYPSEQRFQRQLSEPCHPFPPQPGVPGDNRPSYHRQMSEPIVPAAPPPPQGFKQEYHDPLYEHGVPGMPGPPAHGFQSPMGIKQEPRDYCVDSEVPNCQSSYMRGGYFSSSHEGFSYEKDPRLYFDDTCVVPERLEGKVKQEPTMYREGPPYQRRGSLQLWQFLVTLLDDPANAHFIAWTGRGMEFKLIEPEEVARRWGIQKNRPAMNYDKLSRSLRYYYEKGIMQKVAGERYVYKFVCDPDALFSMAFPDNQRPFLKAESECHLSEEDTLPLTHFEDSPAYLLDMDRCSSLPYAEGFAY
Test [3] concerns the target HSF1 (Homo sapiens, UniProt Q00613 1-529). The settings on record: protein: recombinant; tags: N-terminal GST; chain copies: 3; dsDNA, one strand shown. The method in brief:
as §1

The target of test [4] is T2, SPIC (Homo sapiens, UniProt Q8N5J4 1-248).
T2 sequence: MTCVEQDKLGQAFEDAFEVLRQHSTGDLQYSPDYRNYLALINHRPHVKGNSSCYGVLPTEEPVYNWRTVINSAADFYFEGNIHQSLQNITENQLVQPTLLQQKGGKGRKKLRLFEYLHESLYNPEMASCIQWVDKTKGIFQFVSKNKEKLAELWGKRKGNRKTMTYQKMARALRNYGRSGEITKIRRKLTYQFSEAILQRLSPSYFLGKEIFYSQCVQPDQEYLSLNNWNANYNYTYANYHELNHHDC
The settings on record: protein: recombinant; tags: N-terminal GST; dsDNA, one strand shown. The method in brief: as §1

The target in test [5] is ELF4 (Homo sapiens, UniProt Q99607 1-663). The settings on record: protein: recombinant; tags: N-terminal GST; dsDNA, one strand shown. The method in brief:
as §1

Test [6] concerns the target T3, ELK4 (Homo sapiens, UniProt P28324-2 1-405).
T3 sequence: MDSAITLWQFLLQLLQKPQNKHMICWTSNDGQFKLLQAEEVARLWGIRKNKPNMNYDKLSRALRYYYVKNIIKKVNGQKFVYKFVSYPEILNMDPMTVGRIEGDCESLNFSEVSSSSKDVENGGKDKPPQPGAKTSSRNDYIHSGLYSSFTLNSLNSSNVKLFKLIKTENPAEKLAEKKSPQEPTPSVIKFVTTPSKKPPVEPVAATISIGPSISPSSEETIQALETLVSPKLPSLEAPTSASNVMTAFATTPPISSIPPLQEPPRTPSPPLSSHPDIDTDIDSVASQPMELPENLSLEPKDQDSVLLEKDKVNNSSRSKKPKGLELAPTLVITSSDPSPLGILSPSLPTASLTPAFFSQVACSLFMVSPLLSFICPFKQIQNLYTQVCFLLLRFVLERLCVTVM
The settings on record: protein: recombinant; tags: N-terminal GST; dsDNA, one strand shown. An outline of the steps:
as §1

For test [7], the target named is T4, ETV2 (Homo sapiens, UniProt O00321 1-342).
T4 sequence: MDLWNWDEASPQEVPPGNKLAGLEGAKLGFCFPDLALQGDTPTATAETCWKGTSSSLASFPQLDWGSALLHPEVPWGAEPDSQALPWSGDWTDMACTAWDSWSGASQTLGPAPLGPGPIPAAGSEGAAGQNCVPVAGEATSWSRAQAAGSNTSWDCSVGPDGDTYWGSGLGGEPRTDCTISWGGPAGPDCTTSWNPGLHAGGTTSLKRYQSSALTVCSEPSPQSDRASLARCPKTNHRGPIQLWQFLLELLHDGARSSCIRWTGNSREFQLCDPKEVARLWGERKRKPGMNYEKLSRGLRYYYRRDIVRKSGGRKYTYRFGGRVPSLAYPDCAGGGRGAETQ
The settings on record: protein: recombinant; tags: N-terminal GST; dsDNA, one strand shown. The method in brief:
as §1

For test [8], the target named is T5, ELF3 (Homo sapiens, UniProt P78545 1-371).
T5 sequence: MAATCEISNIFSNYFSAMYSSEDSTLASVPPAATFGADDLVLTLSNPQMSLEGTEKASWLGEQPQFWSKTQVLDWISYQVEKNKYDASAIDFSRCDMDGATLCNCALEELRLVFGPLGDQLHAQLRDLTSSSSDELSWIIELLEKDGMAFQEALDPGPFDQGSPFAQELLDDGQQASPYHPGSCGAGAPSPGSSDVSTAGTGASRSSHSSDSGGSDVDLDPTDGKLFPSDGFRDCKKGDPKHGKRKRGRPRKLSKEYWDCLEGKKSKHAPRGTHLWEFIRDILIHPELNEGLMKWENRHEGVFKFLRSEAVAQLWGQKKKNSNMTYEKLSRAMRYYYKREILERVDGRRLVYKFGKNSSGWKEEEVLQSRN
The settings on record: protein: recombinant; tags: N-terminal GST; dsDNA, one strand shown. An outline of the steps:
as §1

Test [9] addresses CRX (Homo sapiens, UniProt O43186 1-299). The settings on record: protein: recombinant; tags: N-terminal GST; dsDNA, one strand shown. An outline of the steps:
as §1

Test [10] deals with ETV1 (Homo sapiens, UniProt P50549 1-477). The settings on record: protein: recombinant; tags: N-terminal GST; dsDNA, one strand shown. An outline of the steps: as §1
ETV1, sequence (P50549 whole entry): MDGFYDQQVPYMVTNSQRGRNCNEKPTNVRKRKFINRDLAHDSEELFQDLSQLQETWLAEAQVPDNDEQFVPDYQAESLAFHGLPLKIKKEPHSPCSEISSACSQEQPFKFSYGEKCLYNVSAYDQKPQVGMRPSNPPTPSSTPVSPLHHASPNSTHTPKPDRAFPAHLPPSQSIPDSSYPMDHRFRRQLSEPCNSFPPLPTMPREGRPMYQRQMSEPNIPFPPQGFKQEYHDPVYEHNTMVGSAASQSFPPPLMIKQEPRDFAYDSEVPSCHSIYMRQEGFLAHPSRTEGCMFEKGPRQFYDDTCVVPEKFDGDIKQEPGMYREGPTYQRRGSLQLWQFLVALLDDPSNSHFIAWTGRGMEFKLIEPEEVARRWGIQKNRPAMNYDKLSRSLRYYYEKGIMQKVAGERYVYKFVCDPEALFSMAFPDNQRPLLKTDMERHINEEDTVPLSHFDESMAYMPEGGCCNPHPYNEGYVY

HSF1, sequence (Q00613 whole entry): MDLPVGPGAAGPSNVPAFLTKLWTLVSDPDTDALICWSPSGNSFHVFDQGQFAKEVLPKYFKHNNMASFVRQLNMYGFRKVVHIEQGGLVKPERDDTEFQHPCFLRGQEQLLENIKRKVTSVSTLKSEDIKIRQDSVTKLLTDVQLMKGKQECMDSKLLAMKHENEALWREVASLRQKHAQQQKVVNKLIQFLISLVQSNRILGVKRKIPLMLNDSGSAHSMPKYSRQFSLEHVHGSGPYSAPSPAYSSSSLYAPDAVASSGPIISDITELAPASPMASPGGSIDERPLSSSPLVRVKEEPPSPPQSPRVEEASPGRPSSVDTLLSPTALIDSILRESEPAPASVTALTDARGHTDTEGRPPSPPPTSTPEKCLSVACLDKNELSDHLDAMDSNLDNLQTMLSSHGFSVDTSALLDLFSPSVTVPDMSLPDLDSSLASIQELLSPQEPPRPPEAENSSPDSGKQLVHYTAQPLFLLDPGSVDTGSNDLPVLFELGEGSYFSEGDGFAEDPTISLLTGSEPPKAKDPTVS
CRX, sequence (O43186 whole entry): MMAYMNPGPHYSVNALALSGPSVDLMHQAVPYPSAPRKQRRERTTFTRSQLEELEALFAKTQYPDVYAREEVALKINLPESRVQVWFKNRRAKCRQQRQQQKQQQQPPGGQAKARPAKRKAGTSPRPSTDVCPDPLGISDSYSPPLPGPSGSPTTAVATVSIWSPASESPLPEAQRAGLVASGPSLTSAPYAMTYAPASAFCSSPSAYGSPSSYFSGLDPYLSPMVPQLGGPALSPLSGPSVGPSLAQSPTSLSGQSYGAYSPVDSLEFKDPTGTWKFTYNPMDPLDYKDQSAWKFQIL
ELF4, sequence (Q99607 whole entry): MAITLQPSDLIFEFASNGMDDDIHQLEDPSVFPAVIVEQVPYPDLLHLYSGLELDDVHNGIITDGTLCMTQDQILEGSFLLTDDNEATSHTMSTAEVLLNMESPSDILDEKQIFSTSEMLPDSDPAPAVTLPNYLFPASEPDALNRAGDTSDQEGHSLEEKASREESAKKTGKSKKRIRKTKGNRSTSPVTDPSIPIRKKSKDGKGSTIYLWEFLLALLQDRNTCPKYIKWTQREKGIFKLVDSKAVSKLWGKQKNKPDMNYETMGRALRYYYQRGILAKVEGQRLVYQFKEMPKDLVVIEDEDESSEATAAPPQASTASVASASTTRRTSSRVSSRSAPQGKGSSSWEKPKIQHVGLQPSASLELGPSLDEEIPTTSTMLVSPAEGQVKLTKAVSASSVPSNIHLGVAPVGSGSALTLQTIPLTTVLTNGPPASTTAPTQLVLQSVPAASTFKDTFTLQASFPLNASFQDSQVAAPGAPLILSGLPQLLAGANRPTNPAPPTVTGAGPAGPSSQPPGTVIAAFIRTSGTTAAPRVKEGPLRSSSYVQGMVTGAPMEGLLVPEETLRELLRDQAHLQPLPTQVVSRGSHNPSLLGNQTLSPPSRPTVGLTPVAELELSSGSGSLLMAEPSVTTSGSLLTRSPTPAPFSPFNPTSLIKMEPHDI

On to CCGAAC, for which the binding signal in [1] was 1.25 fold enrichment (6-mer frequency, TF over GST control); in [2], 1.27 fold enrichment (6-mer frequency, TF over GST control); in [3] it was 1.54 fold enrichment (6-mer frequency, TF over GST control); in test [4], 1.32 fold enrichment (6-mer frequency, TF over GST control); in test [5], 1.26 fold enrichment (6-mer frequency, TF over GST control); in test [6], 1.25 fold enrichment (6-mer frequency, TF over GST control). In addition, the binding signal in [7] is 1.36 fold enrichment (6-mer frequency, TF over GST control); in [8] it was 1.25 fold enrichment (6-mer frequency, TF over GST control); in test [9], 1.17 fold enrichment (6-mer frequency, TF over GST control); in test [10], 1.19 fold enrichment (6-mer frequency, TF over GST control).
Consider ACGCCT, for which the binding signal in [1] is 1.17 fold enrichment (6-mer frequency, TF over GST control); in test [2], 1.2 fold enrichment (6-mer frequency, TF over GST control); in test [3] it was 1.15 fold enrichment (6-mer frequency, TF over GST control); in [4] it was 1.25 fold enrichment (6-mer frequency, TF over GST control); in [5] it was 1.21 fold enrichment (6-mer frequency, TF over GST control); in [6], 1.09 fold enrichment (6-mer frequency, TF over GST control). Moreover, the binding signal in test [7] is 1.29 fold enrichment (6-mer frequency, TF over GST control); in test [8] it was 1.12 fold enrichment (6-mer frequency, TF over GST control); in test [9], 1.08 fold enrichment (6-mer frequency, TF over GST control); in test [10], 1.05 fold enrichment (6-mer frequency, TF over GST control).
For the sequence TAAATT, the binding signal in test [1] is 1.25 fold enrichment (6-mer frequency, TF over GST control); in [2] it was 1.26 fold enrichment (6-mer frequency, TF over GST control); in test [3] it was 1.51 fold enrichment (6-mer frequency, TF over GST control); in [4], 1.25 fold enrichment (6-mer frequency, TF over GST control); in test [5] it was 1.17 fold enrichment (6-mer frequency, TF over GST control); in test [6], 1.31 fold enrichment (6-mer frequency, TF over GST control). The binding signal in test [7] is 1.34 fold enrichment (6-mer frequency, TF over GST control); in test [8], 1.32 fold enrichment (6-mer frequency, TF over GST control); in test [9], 1.76 fold enrichment (6-mer frequency, TF over GST control); in test [10] it was 1.17 fold enrichment (6-mer frequency, TF over GST control).
Take CTCCAA: the binding signal in test [1] was 1.29 fold enrichment (6-mer frequency, TF over GST control); in test [2] it was 1.3 fold enrichment (6-mer frequency, TF over GST control); in [3], 1.31 fold enrichment (6-mer frequency, TF over GST control); in test [4], 1.35 fold enrichment (6-mer frequency, TF over GST control); in test [5] it was 1.38 fold enrichment (6-mer frequency, TF over GST control); in test [6], 1.23 fold enrichment (6-mer frequency, TF over GST control). Besides, the binding signal is 1.36 fold enrichment (6-mer frequency, TF over GST control) in [7]; 1.32 fold enrichment (6-mer frequency, TF over GST control) in test [8]; 1.14 fold enrichment (6-mer frequency, TF over GST control) in test [9]; 1.33 fold enrichment (6-mer frequency, TF over GST control) in test [10].
For the sequence AACCTA, the binding signal in test [1] is 1.08 fold enrichment (6-mer frequency, TF over GST control); in [2], 1.03 fold enrichment (6-mer frequency, TF over GST control); in test [3], 1.18 fold enrichment (6-mer frequency, TF over GST control); in [4], 1.03 fold enrichment (6-mer frequency, TF over GST control); in test [5], 1.15 fold enrichment (6-mer frequency, TF over GST control); in [6], 1.07 fold enrichment (6-mer frequency, TF over GST control). In addition, the binding signal in test [7] was 1.27 fold enrichment (6-mer frequency, TF over GST control); in test [8], 1.16 fold enrichment (6-mer frequency, TF over GST control); in test [9], 1.2 fold enrichment (6-mer frequency, TF over GST control); in test [10], 1.1 fold enrichment (6-mer frequency, TF over GST control).
With ATCTCC, the binding signal was 1.5 fold enrichment (6-mer frequency, TF over GST control) in test [1]; 1.48 fold enrichment (6-mer frequency, TF over GST control) in test [2]; 1.67 fold enrichment (6-mer frequency, TF over GST control) in test [3]; 1.49 fold enrichment (6-mer frequency, TF over GST control) in [4]; 1.57 fold enrichment (6-mer frequency, TF over GST control) in [5]; 1.47 fold enrichment (6-mer frequency, TF over GST control) in [6]. Besides, the binding signal is 1.48 fold enrichment (6-mer frequency, TF over GST control) in test [7]; 1.3 fold enrichment (6-mer frequency, TF over GST control) in test [8]; 2.01 fold enrichment (6-mer frequency, TF over GST control) in [9]; 1.57 fold enrichment (6-mer frequency, TF over GST control) in test [10].
As for TCCTAC, the binding signal in test [1] is 1.4 fold enrichment (6-mer frequency, TF over GST control); in test [2] it was 1.51 fold enrichment (6-mer frequency, TF over GST control); in test [3] it was 1.21 fold enrichment (6-mer frequency, TF over GST control); in test [4], 1.54 fold enrichment (6-mer frequency, TF over GST control); in [5], 1.41 fold enrichment (6-mer frequency, TF over GST control); in [6], 1.29 fold enrichment (6-mer frequency, TF over GST control). The binding signal is 1.59 fold enrichment (6-mer frequency, TF over GST control) in test [7]; 1.16 fold enrichment (6-mer frequency, TF over GST control) in [8]; 1.31 fold enrichment (6-mer frequency, TF over GST control) in test [9]; 1.39 fold enrichment (6-mer frequency, TF over GST control) in test [10].
